Test results as given in the supplement of paper PMC3334620.
The full ranking holds about 33,000 sequences; the median of “E-score (-0.5 to 0.5)” is about -0.054, and the highest 2% start at about 0.35. For the sample, the highest values were picked, then their nearest neighbours and some sequences at random.

What follows are sequences tested against T1, Stb5 (UniProt P38699) (assay: PBM E-score (8-mer binding enrichment) (E-score (-0.5 to 0.5)); higher = stronger / more preferred TF binding). Conditions: protein concentration: 200 nM; construct: GST-full length.
T1 sequence: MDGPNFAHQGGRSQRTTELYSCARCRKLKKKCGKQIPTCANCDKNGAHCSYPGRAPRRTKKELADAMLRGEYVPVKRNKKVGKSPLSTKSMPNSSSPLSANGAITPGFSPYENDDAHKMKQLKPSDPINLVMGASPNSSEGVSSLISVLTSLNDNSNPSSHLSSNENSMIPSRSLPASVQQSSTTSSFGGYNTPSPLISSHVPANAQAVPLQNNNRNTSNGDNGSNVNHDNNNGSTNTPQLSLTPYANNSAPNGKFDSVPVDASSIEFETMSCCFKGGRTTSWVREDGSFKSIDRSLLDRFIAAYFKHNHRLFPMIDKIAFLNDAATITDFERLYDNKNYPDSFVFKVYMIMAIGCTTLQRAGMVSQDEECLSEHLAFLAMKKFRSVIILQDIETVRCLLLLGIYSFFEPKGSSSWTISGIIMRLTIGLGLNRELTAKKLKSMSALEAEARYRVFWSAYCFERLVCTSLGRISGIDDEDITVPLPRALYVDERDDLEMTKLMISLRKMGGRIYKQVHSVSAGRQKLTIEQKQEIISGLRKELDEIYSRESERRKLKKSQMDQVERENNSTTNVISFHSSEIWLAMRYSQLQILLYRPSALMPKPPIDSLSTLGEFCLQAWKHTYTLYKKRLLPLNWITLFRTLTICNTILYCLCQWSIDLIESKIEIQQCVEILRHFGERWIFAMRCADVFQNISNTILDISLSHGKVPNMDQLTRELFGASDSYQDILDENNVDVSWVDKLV
Outline: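 Yeast transcription factors carrying a GST tag, as full-length proteins or DNA-binding domains, were produced by PURExpress in vitro transcription/translation. About 100-200 nM protein was applied to universal all-10-mer Agilent arrays, double-stranded by primer extension on fresh or once-stripped slides. Bound protein was detected with fluorescent anti-GST, and scans were normalised with masliner. The Universal PBM Analysis Suite gave each ungapped eight-base word, pooled with its reverse complement, an E-score, a modified Wilcoxon-Mann-Whitney statistic.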

Row | Sequence | PBM E-score
1 | CCAATCTA | -0.0421
2 | AGACCCAG | -0.291
3 | ACGCGGTA | 0.215
4 | ACCTGATA | 0.0218
5 | GCCGCCGC | 0.391
6 | AAATGAGA | -0.261
7 | CACGGTGA | 0.282
8 | AGGAATAT | -0.0199
9 | AATCCGAC | 0.257
10 | ACGGCACT | 0.427
11 | CAGTTGCC | -0.0751
12 | AATCCCCG | 0.452
13 | GAGAGGCC | -0.0937
14 | AACCCGCA | 0.229
15 | GGCGGACA | 0.357
16 | CTCTAGAC | -0.146
17 | CGGAAGTA | 0.352
18 | ATGCCCGC | 0.366
19 | GAGGTCCC | -0.19
20 | AGAGCAGA | -0.138
21 | ACCAAGCA | -0.0711
22 | AGGTTATA | -0.0254
23 | AACCGCCG | 0.362
24 | ATTCGCAC | 0.00083
25 | CATACTGC | -0.045

Row | Sequence | PBM E-score
26 | AGGTCCTA | 0.0577
27 | ACTTGAGC | -0.28
28 | CGGGCGGA | 0.359
29 | ATCGGCGC | 0.291
30 | AGGGCCGC | 0.36
31 | ACCGGTGC | 0.377
32 | CACGGACC | 0.241
33 | AGGGGCTA | -0.0747
34 | ACTATCCA | 0.0766
35 | CAATGGCC | 0.0847
36 | TCGGAAGA | 0.142
37 | CGCCGATC | 0.363
38 | CGACGGTA | 0.352
39 | CGGCGGCA | 0.411
40 | ACGACGCG | -0.0646
41 | AAGCGGAC | 0.352
42 | CTCCGGAG | 0.283
43 | AGACTTAA | -0.288
44 | ACGGGGAC | 0.241
45 | ACCGACGC | 0.306
46 | CCCTCTTA | -0.167
47 | GGTACTTA | 0.233
48 | AGCTCCCG | -0.0713
49 | AAATGTTC | -0.138
50 | ACTTTCCA | -0.0496

Row | Sequence | PBM E-score
51 | ACCCCGTG | 0.367
52 | AGGTGTGA | 0.00067
53 | AGTGACGA | -0.191
54 | ATACCGCC | 0.434
55 | AGGCGTTG | -0.11
56 | CAAACACC | 0.352
57 | AGCTCCCC | -0.226
58 | CGGGGTCA | 0.441
59 | TAGGCCGA | 0.125
60 | ATTATACA | 0.0217
61 | AAACCCCA | 0.0234
62 | GATTTGAC | 0.0761
63 | GTTTCTTA | 0.00445
64 | AGCGGGAA | 0.357
65 | CAACGCCG | 0.318
66 | CTTGGGTA | -0.128
67 | AGTACCGA | 0.439
68 | CCGCTCCG | 0.361
69 | GCCGATCC | 0.207
70 | AGGTGTCA | 0.12
71 | ATTGCATA | -0.0781
72 | TCCGTGCA | 0.23
73 | CGGCTTTC | 0.061
74 | CCGTCGGC | 0.377
75 | AGCTATTA | -0.041

Row | Sequence | PBM E-score
76 | AACGGCAG | 0.107
77 | CCCCGGGA | 0.268
78 | CCCCGACA | 0.412
79 | AGCGGTTA | 0.122
80 | AGCCCCCC | -0.282
81 | ATTACCTG | -0.0469
82 | CGGCATTC | 0.285
83 | GGCCGGCA | 0.289
84 | CGGTTTAA | 0.155
85 | CCCATGAA | -0.0849
86 | ACTGGGGG | -0.28
87 | AACCGTTC | 0.128
88 | GGGCGATA | 0.11
89 | CAGACCGC | 0.272
90 | ATCCGTTA | 0.197
91 | ACCCCGCT | 0.437
92 | CGGCGCTA | 0.447
93 | AGTTCAGC | -0.299
94 | GACCGCCC | 0.322
95 | AAGCCCTT | -0.131
96 | GGTTGTCA | -0.0232
97 | ATCGGATA | 0.19
98 | AACCGTGT | -0.115
99 | CGGGCTTC | 0.293
100 | GCAAGACC | 0.146

Row | Sequence | PBM E-score
101 | CGCTTCCG | 0.208
102 | GAGACCGA | 0.257
103 | CGACTCCA | -0.0871
104 | CGCGGTAC | 0.34
105 | CGGACGTC | 0.0917
106 | ATACACCG | 0.402
107 | TACTACAA | -0.0615
108 | CGGTCCGC | 0.298
109 | GCGCCGCA | 0.268
110 | CGAGTTTC | -0.0887
111 | CCTGCTAG | -0.0487
112 | ACCGCCTC | 0.313
113 | ACGACGGC | 0.146
114 | TATTTACA | -0.157
115 | GCCGCAAA | 0.182
116 | ATAACCCG | 0.228
117 | AGATCCAT | 0.0463
118 | AAGACCAG | -0.107
119 | ATGCGTTG | -0.0346
120 | ACACACCG | 0.372
121 | ACCGCGAT | 0.346
122 | CGCCACAC | 0.0326
123 | TGGACACA | -0.0717
124 | ACGATCCT | -0.231
125 | ATTTCACA | -0.157

Row | Sequence | PBM E-score
126 | GGCCGATA | 0.266
127 | AAGCGCCT | 0.0194
128 | CGGCTTTA | 0.439
129 | AGCGAGTC | -0.132
130 | GGACCGCC | 0.288
131 | AAGTCCGA | 0.459
132 | AGGCACCA | -0.0686
133 | CCAAGTAG | -0.293
134 | ATTCCCGC | 0.4
135 | ATTACCGA | 0.38
136 | CAGCCGCC | 0.0327
137 | GCTCTTTA | 0.0664
138 | CGGATCTA | 0.424
139 | AGTCTCAT | -0.154
140 | CGTGTACA | -0.00441
141 | CGGTCGGA | 0.313
142 | ATTCCGGA | 0.115
143 | GCACGGGC | 0.2
144 | CGGAAGTC | 0.204
145 | CGTTACCA | -0.112
146 | CGGACCAC | 0.134
147 | TACACCAA | -0.128
148 | ATGACCGG | 0.308
149 | GCCGCCAC | 0.191
150 | GAACAGCC | -0.134

Row | Sequence | PBM E-score
151 | GTAACTAC | 0.109
152 | ACCCCGAG | 0.351
153 | CCCACCGA | 0.118
154 | AAGAAGTA | -0.102
155 | CAGTCGGA | 0.292
156 | ACCGCTCG | 0.357
157 | AGACCCCC | -0.165
158 | CCGCGCCG | 0.288
159 | AGTCGGCA | 0.325
160 | CGTGCAAA | -0.0367
161 | CCGGCGGA | 0.385
162 | ACCGTCGG | 0.392
163 | CGCTCCGA | 0.231
164 | AAACCCGG | 0.395
165 | TCCCCCGA | 0.263
166 | ATTGTCCC | 0.0499
167 | CAGAGGGA | -0.261
168 | CCAGGCCA | -0.312
169 | CACCGACC | 0.418
170 | AGCCCGAC | 0.373
171 | CGCTGTTC | 0.0181
172 | ATTATCCC | 0.0778
